Each molecule was assayed on Plasmodium falciparum (assay: GSK_TCMDC: Inhibition of Plasmodium falciparum 3D7 in whole red blood cells, using parasite LDH activity as an index of growth. Test compounds present at 2uM).
Format: functional

Q: `COC(=O)CCCCOc1cc(Cc2cnc(N)nc2N)cc(OC)c1OC` was tested. Which Inhibition did it give?
A: The Inhibition was 97%.

Q: Which Inhibition does the source give for `c1ccc2c3c(ccc2c1)Sc1c(ccc2ccccc12)N3` here?
A: Its Inhibition is 92%.

Q: `CN1CCN(c2ccnc3ccc(NC(=O)Cc4ccc5ccccc5c4)cc23)CC1` was tested. Which Inhibition did it give?
A: The Inhibition was 100%.

Q: Which Inhibition does the source give for `c1cc2[nH]c(CCCc3nc4cc(C5=N[C@H]6CCCC[C@H]6N5)ccc4[nH]3)nc2cc1C1=N[C@@H]2CCCC[C@@H]2N1` here?
A: The Inhibition was 85%.

Q: How did the Inhibition turn out when `Cc1ccc(O)cc1Nc1ccnc2cc(-c3ccc(CN4CCCCC4)o3)ccc12` was run?
A: The Inhibition was 100%.

Q: How did the Inhibition turn out when `O=C(Nc1ccc(OC2CCN(Cc3ccc(F)cc3)C2)cc1)c1cccs1.O=C(O)C(F)(F)F` (centres undefined) was run?
A: Its Inhibition is 94%.

Q: For `COc1ccc2nccc(N3CCN(CCNCc4ccc5c(n4)NC(=O)CO5)CC3)c2c1.Cl`, which Inhibition is on record?
A: Its Inhibition is 92%.

Q: How did the Inhibition turn out when `Cc1noc(C)c1-c1ccc2c(Nc3ccccc3C(C)(C)C)c(C(=O)NCc3ccccc3)cnc2c1.Cl` was run?
A: The Inhibition was 99%.

Q: With `CCN1C(=O)C(CC(=O)Nc2cccc(Cl)c2)N(Cc2ccc(OC)c(OC)c2)C1=S` (centres undefined) as the molecule, how does the Inhibition read?
A: The Inhibition was 100%.

Q: How did the Inhibition turn out when `CN1CCCC(CN2CCN(Cc3ccc(-c4ccc(-c5nc6ccccc6[nH]5)cc4)cc3)CC2)C1.O=C(O)C(F)(F)F` (centres undefined) was run?
A: Its Inhibition is 100%.

Q: Which Inhibition does the source give for `CCC(CC)(Cc1ccccc1)NC(=O)[C@H](Cc1ccc(OC)c(OC)c1)Nc1ccc(C#N)c2ccccc12.O=C(O)C(F)(F)F` here?
A: The Inhibition was 90%.

Q: Which Inhibition does the source give for `CNS(=O)(=O)c1ccc(NC(=O)c2cc(-c3cccnc3)nc3ccc(Br)cc23)cc1` here?
A: The Inhibition was 100%.

Q: How did the Inhibition turn out when `N#Cc1ccc(-n2cc(C(=O)Nc3ccc4c(c3)CCN(C3CCC3)CC4)c(C(F)(F)F)n2)cc1.O=C(O)C(F)(F)F` was run?
A: The Inhibition was 100%.

Q: `Cc1ccccc1C1CCN(C2CCC(NC(=O)c3ccc(-c4ccccc4)s3)CC2)CC1` (centres undefined) was tested. Which Inhibition did it give?
A: The Inhibition was 100%.

Q: For `CCOc1ncccc1CN1CCC(N2CCc3cc(NC(=O)c4ccco4)ccc32)C1` (centres undefined), which Inhibition is on record?
A: The Inhibition was 90%.

Q: `Cc1cccc2nc(-c3ccc(-c4cccc(NC(=O)Nc5ccccc5)c4)cc3)[nH]c12` was tested. Which Inhibition did it give?
A: Its Inhibition is 100%.

Q: Which Inhibition does the source give for `COc1cc(C)nc2ccc(NC(=O)c3cc([N+](=O)[O-])cc([N+](=O)[O-])c3)cc12.Cl` here?
A: The Inhibition was 100%.

Q: How did the Inhibition turn out when `COc1ccc(CCNCCCCCNCCCc2ccc(Cl)cc2)cc1OC.Cl` was run?
A: The Inhibition was 100%.

Q: With `Cc1ccccc1OCCCN1CCN(CC(c2ccc(F)cc2)N2CCN(C(C)C)CC2)CC1.Cl` (centres undefined) as the molecule, how does the Inhibition read?
A: Its Inhibition is 99%.

Q: `CCc1ccnc2c(N3CCCC3=O)cc(C(=O)N[C@@H](Cc3ccccc3)[C@H](O)CNC3CCOCC3)cc12.O=CO` was tested. Which Inhibition did it give?
A: The Inhibition was 99%.

Q: For `CCc1ccc(NC(=O)N(CCCN2CCN(C)CC2)Cc2csc(-c3ccc(CNCc4ccccc4)cc3)n2)cc1.O=C(O)C(F)(F)F`, which Inhibition is on record?
A: The Inhibition was 99%.

Q: `O=C1OC2(CN1CC1CCN(Cc3ccc(O)c(Cl)c3)CC1)c1ccccc1-c1ccccc12` was tested. Which Inhibition did it give?
A: Its Inhibition is 97%.

Q: How did the Inhibition turn out when `O=C(NCCCCCN1CCC(c2c[nH]c3ccccc23)C1)Nc1ccc(Cl)c(Cl)c1` (centres undefined) was run?
A: The Inhibition was 95%.

Q: For `CCN(CCCN1CCCCC1)c1cc(C)nc(Nc2cc(Cl)ccc2C)n1.O=C(O)C(F)(F)F`, which Inhibition is on record?
A: The Inhibition was 99%.

Q: Which Inhibition does the source give for `O=C(Nc1cccc(Cl)c1Cl)Nc1ccnc2ccccc12` here?
A: Its Inhibition is 100%.

Q: For `O=C(O)C(F)(F)F.c1cc(-c2ccc(CNCCCn3ccnc3)cc2)cc(-c2nc3ccccc3[nH]2)c1`, which Inhibition is on record?
A: Its Inhibition is 100%.

Q: `N#Cc1cnc2cc(-c3cnc(CNCCN4CCOCC4)s3)ccc2c1Nc1ccc(Oc2ccccc2)cc1` was tested. Which Inhibition did it give?
A: Its Inhibition is 97%.

Q: How did the Inhibition turn out when `Cc1cccc2nc(-c3ccc(-c4ccc(CNCCCN5CCCC5=O)cc4)s3)[nH]c12.O=C(O)C(F)(F)F` was run?
A: The Inhibition was 100%.

Q: How did the Inhibition turn out when `CN(C)CCC=C1c2ccccc2Sc2c(O)cc(Cl)cc21.O=C(O)/C=C\C(=O)O` was run?
A: The Inhibition was 100%.

Q: With `O=C(Nc1ccc(-c2nc3ccccc3[nH]2)cc1)c1cnc(Cl)c(Cl)c1` as the molecule, how does the Inhibition read?
A: The Inhibition was 100%.

Q: With `Cc1cc(-c2nc3ccc(N4CCN(C)CC4)cc3[nH]2)nn1Cc1cc(Cl)ccc1OCC(C)C.Cl` as the molecule, how does the Inhibition read?
A: Its Inhibition is 99%.

Q: With `CCCCCN1CCCN(Cc2cccc(NC(=O)c3ccc(Cl)c(Cl)c3)c2)CC1.O=C(O)C(F)(F)F` as the molecule, how does the Inhibition read?
A: Its Inhibition is 89%.

Q: With `C=CCOc1ccc(C(=O)Nc2nonc2-c2ccc(OC)c(OC)c2)cc1` as the molecule, how does the Inhibition read?
A: Its Inhibition is 100%.

Q: With `C=CCCCNCC(NCCCNc1cc(=O)c2ccccc2[nH]1)c1cc(Br)cc(Br)c1` (centres undefined) as the molecule, how does the Inhibition read?
A: Its Inhibition is 94%.

Q: Which Inhibition does the source give for `COc1cccc(C(=O)N2CCN(Cc3cccc(NC(=O)c4cccs4)c3)CC2)c1.O=C(O)C(F)(F)F` here?
A: Its Inhibition is 95%.

Q: With `CN1CCN(c2ccnc3ccc(NC(=O)Cc4ccc(-c5ccncc5)c5ccccc45)cc23)CC1` as the molecule, how does the Inhibition read?
A: Its Inhibition is 100%.

Q: `O=C(Nc1ccc2c(c1)CCC2)c1cnc(N2CCN(c3ccncc3)CC2)c(Cl)c1.O=C(O)C(F)(F)F` was tested. Which Inhibition did it give?
A: The Inhibition was 100%.

Q: Which Inhibition does the source give for `COc1cccc(C(=O)N2CCOC(CCN3CCC(c4ccccc4)CC3)(c3ccc(Cl)c(Cl)c3)C2)c1` (centres undefined) here?
A: The Inhibition was 87%.

Q: Which Inhibition does the source give for `O=C(Nc1ccc(-c2nc3ccccc3[nH]2)cc1)C1CCCN(C2CCC2)C1` (centres undefined) here?
A: Its Inhibition is 90%.
